Screening results from PubChem.
Sampled rows, rich in hits. Any-hit rate of the full collection: about 8%.
HT1080-NT tox – kills 2HG-producing HT-1080-NT fibrosarcoma cells; HT-1080-NT fibrosarcoma viability, CellTiter-Glo ATP luminescence, 48 h; Potency, µM (doses to about 46.1 µM), without a hit: top-dose activity, negative = less viability, hits mostly cytotoxic; hit rate 1.6% among 360,000;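 also: NT is the 2HG producing partner of a matched IDH1 knockdown line; 0% = DMSO-treated cells and -100% = media-only wells without cells; nearly all actives have a fitted effect of over 55% in size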
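Compounds were tested in concentration-response format on HT-1080-NT cells for 48 hours at 37 degrees C. Cell viability came from CellTiter-Glo luminescence; curves were classified by r2, response magnitude and activity.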
KB-3-1 tox – KB-3-1 parental cell cytotoxicity; hit rate 1.4% among 400,000; Potency, µM (doses to about 46.1 µM), usual class: cytotoxic; KB-3-1 viability, CellTiter-Glo ATP luminescence, 72 h; also: % is scaled to controls: 0 for no effect and ±100 for the full control effect; nearly all actives have a fitted effect of over 60% in size
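Cells are dispensed, compounds pinned in, plates held at 37 °C for 72 h, then CellTiter-Glo is added and luminescence read after 10 minutes. Cell line: parental KB-3-1 in phenol-red-free DMEM, 10% FBS.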
KB-V1 MDR tox – kills drug-selected multidrug resistant KB-V1 cells; KB-V1 MDR cells viability, CellTiter-Glo, 72 h; Potency, µM (top dose mostly 46.1 µM), usual class: cytotoxic; hit rate 3.4% among 400,000; AID 1347076; also: % is scaled to controls: 0 for no effect and ±100 for the full control effect; nearly all actives have a fitted effect of over 60% in size
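KB-V1 cells (P-gp-expressing MDR subline of KB-3-1) in phenol-red-free DMEM with 10% FBS were exposed to library compounds over a concentration series for 72 h at 37 degrees C. Viability read by CellTiter-Glo luminescence; concentration-effect curves fitted after normalization.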
SW480 rerep – inducers of DNA re-replication in SW480 colon cancer cells; SW480 DNA re-replication, Hoechst DNA content imaging, 48 h; Potency, µM (top dose mostly 46.1 µM), inactives show top-dose re-replication activation, hits mostly activators; hit rate 1.8% among 340,000; also: % of control where 0% means no effect; nearly all actives have a fitted effect of over 55% in size
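Compounds, transferred as 23 nL by pin tool, were incubated with cells for 48 hr; DNA content per nucleus was then quantified by Hoechst staining and fluorescence plate imaging.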
MCF10A rerep – DNA re-replication induction in MCF 10a cells. MCF 10A DNA re-replication, Hoechst nuclear intensity, 48 h. Potency, µM (highest dose often 46.1 µM), for inactives: at the highest dose activity, positive = re-replication, hits mostly activators. hit rate 2.9% among 350,000. AID 624296; also: % of control where 0% means no effect; nearly all actives have a fitted effect of over 50% in size
HT1080 IDH1KD tx – toxicity to HT-1080 IDH1 knockdown cells (counter line); hit rate 2% among 360,000; HT-1080 IDH1 knockdown viability, ATP luminescence, 48 h; Potency, µM (doses to about 46.1 µM), for inactives: top-dose activity, negative = toxicity, most hits filed as cytotoxic;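 also: 0% = DMSO wells and -100% = cell-free medium wells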
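Luminescent ATP read-out (CellTiter-Glo, 10 min at room temperature) after 48 h compound exposure at 37 °C gave viability of IDH1-knockdown HT-1080 cells. Activity was normalised to DMSO and cell-free wells, then fitted as concentration-response curves.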
Starred values were filed as active, the others as inactive; i = inactive; ? = inconclusive; · = no result shown. Calls follow the shape of the dose curve; as a rule, active = well fitted curve in the direction sought with a large enough effect; inconclusive = small, poorly fitted or top-dose-only effect, or another doubt; inactive = no such curve, though single readings can be large; an effect the other way counts as inactive or inconclusive. Potency is read from the fitted curve at half-maximal effect.

SMILES	HT1080-NT tox	KB-3-1 tox	KB-V1 MDR tox	SW480 rerep	MCF10A rerep	HT1080 IDH1KD tx
O=C(NC12CC3CC(CC(C3)C1)C2)c1ccc(-c2ccccc2Cl)o1	?	?	i	9%	16µM*	?
CC1=CC(=O)O[C@@H]1[C@@]1(C)C[C@H]2OC(=O)C[C@H]3[C@@H](C)C(=O)C(O)=C1[C@@]23CO	4%	i	i	3%	25%	8%
OCCCn1c(-c2ccccc2)csc1=Nc1ccccc1	-13%	i	?	-6%	?	-15%
COC(=O)N1CCN(c2ccc(Cl)c(Cl)c2)CC1	-2%	?	23µM*	-1%	20%	6%
Cc1ccc(OCc2ccc(C(=O)NCc3cccnc3)cc2)cc1C	?	?	?	11%	11%	18µM*
Cc1nc(NC(=O)c2ccco2)sc1-c1csc(Nc2ccc(Cl)cc2Cl)n1	?	i	?	?	16µM*	?
CCCCNS(=O)(=O)c1ccc(S(=O)(=O)N2CCC3(CC2)OCCO3)cc1	2%	i	16µM*	-10%	-66%	3%
Cc1ccc(O)c(Nc2nc(-c3ccccc3)nc3ccccc23)c1	-5%	i	i	11%	?	-5%
CCc1ccccc1NCc1nnc2n1CCCCC2	·	i	i	·	·	·
COc1ccc(C(C(=O)NC2CCCCC2)N(Cc2cccs2)C(=O)Cc2c[nH]c3ccccc23)cc1OC (configuration not stated)	?	?	8.2µM*	28%	15%	?
CCOC(=O)[C@]12CCCC=C1N(CCc1ccc(OC)c(OC)c1)C(=O)[C@H](CC(=O)NCC13CC4CC(CC(C4)C1)C3)C2	-21%	?	?	·	·	?
COc1ccc(OCc2cc(C(=O)NCCc3ccccc3)no2)c(Cl)c1	?	?	?	21µM*	18µM*	16µM*
CC1CCN(c2nc3c(c(=O)n(C)c(=O)n3C)n2CCSc2nc3ccccc3s2)CC1	-7%	?	15µM*	12%	?	-10%
Cc1ccccc1-n1ncc2c(SCC(=O)N3c4ccccc4CC3C)ncnc21 (configuration not stated)	?	i	9.2µM*	?	10%	?
C/C(=N\NC(=O)c1ccc(N)cc1)C1CC1	19%	i	?	-3%	7%	13%
CN(C)CC(O)COC(c1ccc(Cl)cc1)c1ccc(Cl)cc1 (configuration not stated)	21µM*	i	i	9%	0%	?
Cc1ccc(S(=O)(=O)NCc2ccccc2)cc1C(=O)N1CC(C)CC(C)C1 (configuration not stated)	8%	i	13µM*	4%	1%	1%
CCC(=O)Nc1c(S(=O)(=O)c2ccccc2)c2nc3ccccc3nc2n1C(C)c1ccccc1 (configuration not stated)	-12%	?	i	?	21µM*	-26%
COC(=O)c1ccccc1NC(=O)CSc1nc2ccccc2c(=O)[nH]1	-5%	i	i	-9%	4%	-18%
Cc1ccc(NC(=O)C2CCN(S(=O)(=O)c3ccc4c(c3)NC(=O)C(C)S4)CC2)cc1C (configuration not stated)	?	?	i	0%	1%	-21%
CCOc1cc(C(=O)OCc2cc(=O)n3nc(CC)sc3n2)cc(OCC)c1OCC	·	i	i	·	·	·
CN(C)c1ccc(/C=C/c2ncnc3ccccc23)cc1	·	i	i	·	·	·
Cc1cc(C)c(NC(=S)N2CCN(c3ccc([N+](=O)[O-])cn3)CC2)cc1C	1%	i	i	-8%	-11%	-1%
Nc1nonc1C(=O)N/N=C/c1cc(Br)ccc1O	?	i	i	-6%	-16%	2.1µM*
CCc1ccc(NC(=O)CSc2nc3ccccc3nc2N2CCCCC2)cc1	10%	i	?	2%	10µM*	4%
SMILES	HT1080-NT tox	KB-3-1 tox	KB-V1 MDR tox	SW480 rerep	MCF10A rerep	HT1080 IDH1KD tx
S=c1nc[nH]c2c1cnn2-c1ccccc1	17%	?	8.2µM*	-7%	0%	0%
Cc1ccc2nc(SCc3nnc(-c4ccccc4Br)o3)[nH]c2c1	-20%	i	i	1%	9%	-20%
CC(C)C[C@H]1CNC(=S)N1C[C@H]1CCCN1C[C@H](CC(C)C)N1C[C@H](Cc2ccc(O)cc2)N(CC2CCCCC2)C1=S	18µM*	?	16µM*	·	·	21µM*
O=c1ccc(-c2ccccc2)nn1Cc1ccc(Cl)cc1	-1%	i	i	-1%	-4%	-6%
COC(=O)c1c[nH]c2c1-c1cc(C(=O)OCc3ccccc3)n(S(=O)(=O)c3ccc(C)cc3)c1C(=O)C2=O	?	2.9µM*	5.8µM*	?	12%	21µM*
COc1cccc(/C=N/Nc2ncnc3c2ncn3Cc2ccccc2)c1O	-14%	?	0.52µM*	?	?	?
COc1ccc2cc(CN(Cc3cccnc3)S(=O)(=O)c3ccccc3)c(=O)[nH]c2c1	-7%	?	16µM*	7%	11%	-2%
Cc1ccc(C(NC(=O)N2CCOCC2)=C(Cl)Cl)cc1F	?	i	i	21%	?	14µM*
N#Cc1ccc(OCC(O)CN2CCN(CC(O)COc3ccc(C#N)cc3)CC2)cc1 (configuration not stated)	8%	i	?	-5%	18%	4%
O=C(Nc1cccc(Cl)c1)c1c(NC(=O)C(F)(F)F)sc2c1CCCC2	·	?	12µM*	·	·	·
COc1ccc(N2CC(NC(=O)C3CCCCC3)CC2=O)cc1OC (configuration not stated)	·	i	?	·	·	·
Cc1c(N2C(=O)/C(=C\C3CC=CCC3)SC2=S)c(=O)n(-c2ccccc2)n1C (configuration not stated)	?	i	i	15%	?	18µM*
CC1CC(C)CN(CC(=O)N2CCCc3c2c(=O)oc2ccc(OCc4ccccc4)cc32)C1 (configuration not stated)	?	?	i	20%	?	?
Cc1ccc(/C=C2/NC(=O)N(Cc3ccc(Br)cc3)C2=O)o1	-9%	i	i	?	16µM*	2%
CC(C)c1ccc(/C=C2\C=Cc3ccccc32)cc1	·	i	i	·	·	·
